Among the data in PubChem BioAssay (Tox21) are Potency and outcome values, retold here.

“And” between values parts separate entries of the source, which are not always exact repeats. Equal entries are not always repeated. Results filed as inconclusive are left out. More than one record can exist for a structure, and the calls need not agree. The source made the active and inactive calls. Unless noted, calls follow the shape of the dose curve; as a rule, active = well fitted curve in the direction sought with a large enough effect in the repeat runs; inconclusive = weak or mixed curves; inactive = no such curve, though single readings can be large; an effect the other way counts as inactive or inconclusive.

A short description of assay [1]: qHTS assay for small molecule agonists of the p53 signaling pathway (AID 651631; calls by dose curve; also: nearly all actives have a fitted effect of over 15% in size; also: potency is read from the fitted curve at half-maximal effect). The gist of the method: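 Testing took place in human colorectal HCT-116 cells with stable p53RE-driven beta-lactamase. After 16 h of compound exposure at 37 °C, a FRET substrate was added and fluorescence recorded 2 h later.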
The nature of assay [2]: qHTS assay for small molecule agonists of the p53 signaling pathway - cell viability (AID 651633; calls by dose curve; also: series mostly up to about 83 µM; nearly all actives have a fitted effect of over 30% in size). The method in brief:
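p53RE-bla cells, seeded at 4,000 per well and rested 5 h at 37 C/5% CO2, received compounds in DMSO for 16 h at 37 C. CellTiter-Glo was then added, and luminescence was read after 30 min at room temperature to gauge cytotoxicity.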

Assay [3] is described as follows: qHTS assay for small molecules that induce genotoxicity in human embryonic kidney cells expressing luciferase-tagged ATAD5 - cell viability (AID 651634; calls by dose curve; also: nearly all actives have a fitted effect of over 25% in size; also: potency is read from the fitted curve at half-maximal effect). The gist of the method:
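Cytotoxicity counter-readout: after 15.5 hr compound treatment at 37C, live-cell protease activity in ATAD5-luciferase HEK293T cells measured by CellTiter-Fluor fluorescence, 30 min development at 37C.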

The nature of assay [4]: qHTS assay for small molecule disruptors of the mitochondrial membrane potential - cell viability (AID 720634; calls by dose curve; also: nearly all actives have a fitted effect of over 20% in size; also: potency is read from the fitted curve at half-maximal effect). The method in brief: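 Cytotoxicity was quantified from ATP content by CellTiter-Glo luminescence in the same wells as the MMP dye read-out. HepG2 (2,000 cells/well) were plated overnight and exposed to compounds for 1 hr at 37 C.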
Assay [5] in a line: qHTS assay for small molecule disruptors of the mitochondrial membrane potential (AID 720635). Also: potency is read from the fitted curve at half-maximal effect. The method in brief: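 HepG2 cells (2,000/well) attached overnight at 37C, then took compound for 1 hr at 37C, 5% CO2. Mito-MPS dye was added for 30 min; fluorescence was read at 490/535 nm (monomers) and 540/590 nm (aggregates).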
A short description of assay [6]: qHTS assay to test for compound auto fluorescence at 590 nm (red) in HepG2 cells (AID 720674). The gist of the method:
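Rose Bengal sodium served as the red fluorophore standard. HepG2 monolayers (overnight attachment, MEM with 10% FBS) were exposed to test compounds for 1 hr at 37 C and read at Ex 540/Em 590 nm.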

Assay [7] is described as follows: qHTS assay to test for compound auto fluorescence at 535 nm (green) in HepG2 cells (AID 720675).
The nature of assay [8]: qHTS assay to test for compound auto fluorescence at 590 nm (red) in HEK293 cells (AID 720679). The gist of the method:
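Autofluorescence equivalency to Rose Bengal sodium, 540/590nm, in HEK293 cells exposed overnight to 23 nL compound per well.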

Assay [9] can be described thus: qHTS assay to test for compound auto fluorescence at 535 nm (green) in HEK293 cells (AID 720680).
A short description of assay [10]: qHTS assay to test for compound auto fluorescence at 460 nm (blue) in HEK293 cell free culture (AID 720681). The method in brief:
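Test compounds were pinned into cell-free culture medium (DMEM with 10% FBS) and fluorescence was read directly at Ex/Em 405/460 nm. Signals were expressed as fluorescence equivalents of triamterene, with DMSO vehicle as control.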

Assay [11] is described as follows: qHTS assay to test for compound auto fluorescence at 535 nm (green) in HEK293 cell free culture (AID 720682). The gist of the method: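 DMEM + 10% FBS, cell-free; cpd or DMSO pinned in; Ex485/Em535 read; output as fluorescein-equivalent signal.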
Assay [12] can be described thus: qHTS assay to test for compound auto fluorescence at 590 nm (red) in HEK293 cell free culture (AID 720683). The method in brief: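 Tox21 10K library compounds were pinned into cell-free DMEM with 10% FBS and fluorescence was read at excitation 540 nm. Activity is expressed as Rose Bengal sodium equivalency.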
Assay [13] is described as follows: qHTS assay to test for compound auto fluorescence at 590 nm (red) in HepG2 cell free culture (AID 720684). The gist of the method: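 Readout: intrinsic compound fluorescence at 590 nm emission after 540 nm excitation, scaled to Rose Bengal sodium. Matrix was cell-free MEM with 10% FBS; DMSO vehicle wells served as control.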
Assay [14] can be described thus: qHTS assay to test for compound auto fluorescence at 460 nm (blue) in HepG2 cell free culture (AID 720685). The gist of the method: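 Cell-free plates of MEM plus 10% FBS received 23 nL compound or DMSO vehicle; blue-channel (405/460 nm) intensity scored against triamterene as reference fluorophore.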
The nature of assay [15]: qHTS assay to test for compound auto fluorescence at 535 nm (green) in HepG2 cell free culture (AID 720686).
The nature of assay [16]: qHTS assay to test for compound auto fluorescence at 460 nm (blue) in HepG2 cells (AID 720687). The gist of the method:
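Cells (2,000/well in MEM with 10% FBS) attached overnight at 37 C, then were exposed to compound or DMSO for 1 hr at 37 C, 5% CO2. Fluorescence read at Ex/Em 405/460 nm, expressed as triamterene-equivalent signal.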

The target in assay [17] is Glucocorticoid receptor (Homo sapiens) (UniProt P04150). Briefly: qHTS assay to identify small molecule agonists of the glucocorticoid receptor (GR) signaling pathway (AID 720691; active = well fitted activation curve with a large enough effect in the signal ratio in the repeat runs, not every such curve was filed as active; the % refers to the signal ratio). The method in brief:
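Agonist-mode qHTS in HeLa cells stably expressing a glucocorticoid-response-element beta-lactamase reporter. Fluorescence intensity read with FRET substrate (2 h, room temperature) after 18 h compound treatment at 37 C.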

For assay [18] the target is unchanged. Briefly: qHTS assay to identify small molecule antagonists of the glucocorticoid receptor (GR) signaling pathway (AID 720692; active = well fitted inhibition curve with a large enough effect in the signal ratio in the repeat runs, not every such curve was filed as active; the % refers to the signal ratio). The gist of the method: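 Inhibition of dexamethasone-driven (5 nM final) beta-lactamase expression was measured in GRE-reporter HeLa cells over 18 h at 37C. Fluorescence was read after 2 h with the B/G FRET substrate at room temperature.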

The nature of assay [19]: qHTS assay to test for compound auto fluorescence at 460 nm (blue) in HEK293 cells (AID 720678). The gist of the method: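 Auto fluorescence in the blue band was quantified as triamterene equivalency. HEK293 cells were seeded at 2,000/well, dosed after a 4-5 hr attachment, and kept overnight at 37C before the 405/460 nm reading.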
The nature of assay [20]: qHTS assay for small molecules that induce genotoxicity in human embryonic kidney cells expressing luciferase-tagged ATAD5 (AID 651632). Also: nearly all actives have a fitted effect of over 15% in size. The method in brief:
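A rise in luciferase signal from ATAD5-tagged HEK293T cells marks genetic stress. Cells were exposed to compounds for 16 hr at 37C, 5% CO2, then luciferase was quantified after a 30 min room-temperature incubation with Amplite.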

Chain of Glucocorticoid receptor (Homo sapiens) (P04150 whole entry, looked up): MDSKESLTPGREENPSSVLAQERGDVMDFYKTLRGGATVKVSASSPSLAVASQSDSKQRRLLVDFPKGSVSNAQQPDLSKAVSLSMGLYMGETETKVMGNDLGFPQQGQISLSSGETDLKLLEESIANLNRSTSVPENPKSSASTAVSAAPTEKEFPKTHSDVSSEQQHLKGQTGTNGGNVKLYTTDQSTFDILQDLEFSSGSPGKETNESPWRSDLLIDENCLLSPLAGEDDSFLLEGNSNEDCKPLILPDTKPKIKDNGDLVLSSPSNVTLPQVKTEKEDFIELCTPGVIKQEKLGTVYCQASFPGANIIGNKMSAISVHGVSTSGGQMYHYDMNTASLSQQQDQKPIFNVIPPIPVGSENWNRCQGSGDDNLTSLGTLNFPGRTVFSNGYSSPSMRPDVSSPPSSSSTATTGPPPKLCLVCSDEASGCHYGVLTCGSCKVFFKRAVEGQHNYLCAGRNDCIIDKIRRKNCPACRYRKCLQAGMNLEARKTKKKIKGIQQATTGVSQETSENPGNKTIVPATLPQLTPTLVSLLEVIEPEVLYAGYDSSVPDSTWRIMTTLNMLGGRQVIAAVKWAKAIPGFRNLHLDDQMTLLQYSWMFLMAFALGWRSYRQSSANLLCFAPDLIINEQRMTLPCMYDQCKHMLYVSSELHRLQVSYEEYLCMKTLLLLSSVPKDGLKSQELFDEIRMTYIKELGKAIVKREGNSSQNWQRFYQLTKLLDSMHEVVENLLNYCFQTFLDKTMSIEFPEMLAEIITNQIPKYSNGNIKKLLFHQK

As to `CC(C)(C)OOC(C)(C)CCC(C)(C)OOC(C)(C)C`, the Potency entry in assay [1], in assay [2], in [3], in assay [4], in [5] and in assay [17] was “inactive” throughout. For the same molecule, the Potency entry in assay [18] is “inactive”. Further, the molecule was called inactive in assay [6], in [7], in [8], in [9], in assay [10] and in [11]. Also, the molecule was called inactive in [12], in assay [13], in assay [14], in assay [15] and in [16].
For `C[C@@H]1C[C@@H]([C@H](O)CC2CC(=O)NC(=O)C2)C(=O)[C@@H](C)C1`, the Potency in [1] was 11.9 µM (active) and inactive; in assay [3], 1.33 µM (active) and 271 nM (active). Moreover, the Potency entry in assay [2] and in assay [4] was “inactive” throughout. For the same molecule, the result in assay [6], in [7], in [19], in assay [8], in [9] and in [10] was inactive. In addition, the outcome in assay [11], in [12], in assay [13], in assay [14], in assay [15] and in assay [16] was inactive.
Regarding `O=C(O)C(Cl)(Cl)Br`, the Potency result in assay [1], in assay [2], in [3], in assay [4], in assay [17] and in assay [18] was “inactive” throughout. In addition, the call in assay [6], in [7], in assay [19], in assay [8], in assay [9] and in assay [11] was inactive. Further, the call in assay [12], in [13], in assay [14], in assay [15] and in assay [16] was inactive.
As to `CCSCc1ccccc1OC(=O)NC`, the Potency result in assay [1], in [2], in [3], in assay [4] and in assay [17] was “inactive” in each case. Moreover, the result in assay [6], in assay [7], in [19], in assay [8], in assay [9] and in assay [10] was inactive. Moreover, the molecule was classed as inactive in [11], in [12], in assay [13], in assay [14], in [15] and in assay [16].
Regarding `CCCC[N+]1(C)[C@@H]2CC(OC(=O)[C@H](CO)c3ccccc3)C[C@H]1[C@@H]1O[C@@H]12` (stereo partly drawn), the Potency entry in [1], in assay [3], in assay [4], in [5], in [17] and in [18] was “inactive” throughout. Also, the outcome in assay [6], in [7], in [19], in [8], in assay [9] and in [10] was inactive. For the same molecule, the molecule was called inactive in assay [11], in assay [12], in [13], in [14], in [15] and in [16].
As to `CCCC[P+](CC)(CCCC)CCCC` (tested in a mixture with another compound), the Potency result in assay [1], in [20], in [3] and in assay [4] was “inactive” in each case. The call in assay [6], in assay [7], in [8], in assay [9], in [10] and in assay [11] was inactive. Besides, the result in assay [12], in [13], in [14], in [15] and in assay [16] was inactive.
On to `CCOP(=O)(O)C(N)=O`, for which the Potency entry in assay [20], in [2], in [3], in assay [4], in [17] and in [18] was “inactive” each time. Further, the Potency in assay [5] is 3.44 µM (active). For the same molecule, the call in assay [6], in assay [7], in assay [19], in assay [8], in assay [9] and in [10] was inactive. Also, the result in assay [11], in [12], in assay [13], in assay [14], in assay [15] and in assay [16] was inactive.
With `CCC1(C2=NCCN2)Cc2ccccc2O1` (stereo not drawn), the Potency entry in [20], in assay [2], in assay [3], in assay [4] and in [5] was “inactive” throughout. Besides, the molecule was called inactive in [6], in assay [7], in assay [19], in assay [8], in assay [9] and in assay [10]. Moreover, the result in [11], in assay [12], in assay [13], in assay [14], in assay [15] and in [16] was inactive.
For the molecule `CC(C)(C)CC(C)(C)c1ccc(O)cc1`, in [20], the Potency entry is “inactive”. Moreover, the Potency in assay [3] is 61.1 µM (active); in assay [4], 23.7 µM (active) and 17.2 µM (active); in assay [5], 3.35 µM (active) and 1.72 µM (active). The molecule was classed as inactive in [6], in assay [7], in [19], in [8], in assay [9] and in assay [10]. Further, the molecule was classed as inactive in [11], in assay [12], in assay [13], in [14], in assay [15] and in assay [16].
On to `CC(C)(C)c1ccc(CCOc2ncnc3ccccc23)cc1`, for which the Potency entry in assay [20], in [3], in [4] and in assay [5] was “inactive” each time. Further, the outcome in assay [6], in assay [7], in assay [19], in assay [8], in assay [9] and in assay [11] was inactive. In addition, the molecule was classed as inactive in assay [12], in [13], in assay [14], in assay [15] and in [16].
`CCOC(=O)NC(O)C(Cl)(Cl)Cl` (stereo not drawn): the Potency result in assay [20], in assay [2], in assay [3], in assay [4] and in assay [5] was “inactive” each time. Also, the molecule was called inactive in assay [6], in [7], in assay [8], in assay [9], in assay [10] and in assay [11]. For the same molecule, the molecule was classed as inactive in assay [12], in assay [13], in assay [14] and in [16].
As for `C=CCSSCC=C`, the Potency entry in assay [20], in [2], in [3], in assay [4] and in assay [5] was “inactive” in each case. The molecule was classed as inactive in assay [6], in assay [7], in assay [8], in assay [9], in assay [10] and in assay [11]. The outcome in assay [12], in [13], in assay [14] and in assay [16] was inactive.
As to `O=CC=O`, the Potency entry in [20], in [2], in assay [3], in assay [4], in assay [5] and in [17] was “inactive” each time. In addition, the Potency entry in [18] was “inactive”. Also, the molecule was classed as inactive in [6], in assay [7], in [19], in [8], in [9] and in assay [11]. For the same molecule, the call in [12], in assay [13], in [14], in assay [15] and in [16] was inactive.
For `CC(=O)OC(c1ccccc1)C(Cl)(Cl)Cl` (stereo not drawn), the Potency result in assay [20], in assay [2], in [3], in assay [4] and in [17] was “inactive” each time. The Potency in assay [5] was 54.5 µM (active). In addition, the outcome in assay [6], in assay [7], in [19], in assay [8], in [9] and in assay [10] was inactive. In addition, the molecule was called inactive in assay [11], in [12], in [13], in assay [14] and in assay [16].
